Compounds without any hit were thinned out: in the full panel of roughly 83,000, 20% have a hit.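 Method: cells in 96-well plates; compound added at one concentration; 48 h incubation; percent growth measured; values under 10 scored active.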 Unmarked numbers belong to inactive results. Calls of active or inactive are those of the source.
test system: HCC-2998 colon; test: NCI-60 one-dose screen, 48 h (100 = growth as untreated, 0 = no growth, -100 = all killed); settings: 10 µM unless noted
Method: Growth inhibition of the HCC-2998 human tumor cell line is measured as a screen for anti-cancer activity. Cells are grown in 96 well plates and exposed to the test compound for 48 hours. Compounds are tested at a single concentration, which is 10^-5 M for most compounds. The reported endpoint is percent growth (GI% or GIPRCNT), where numbers from 0 - 100% represent growth inhibition, and numbers from -100% - 0 represent cell death. For example, a value of 40 represents 60% growth inhibition. A value of 0 means no net growth occurred over the course of the experiment. A value of -40 indicates 40% of cells at the beginning of the experiment died by the end of the experiment. A value of -100 means all cells are dead at the end of the experiment.
NCI-60 Human Tumor Cell Lines Screen was performed using the standard one-dose NCI protocol, which is described in more detail at https://dtp.cancer.gov/discovery_development/nci-60/default.htm.
Compounds with GIPRCNT values below 10 were considered active. Activity score was based on GIPRCNT using the following formula: […]
Score is 0 for GIPRCNT values of 100 or above, 50 for GIPRCNT values of 0, and 100 for GIPRCNT values of -100.

| Compound | growth |
| --- | --- |
| COC(=O)c1c(NC(=O)CSc2nnnn2-c2ccc(OC)cc2)sc(C)c1C | 87.6% |
| NC(=O)c1cc(Br)cc(Br)c1NS(=O)(=O)c1ccccc1 | 106% |
| Clc1ccc2nc(CI)c(CI)nc2c1 | 100% |
| NS(=O)(=O)c1cc(C2(O)NC(=O)c3ccccc32)ccc1Cl (stereo not given) | 109% |
| CSc1nc(-c2ccc(O)cc2O)c2c(=O)[nH]c(Nc3ccc(S(=O)(=O)Nc4nc(C)cc(C)n4)cc3)nc2n1 | 93.4% |
| Nc1nc2c(c(=O)[nH]1)C1(C(=O)Nc3ccccc31)c1c(nc(N)[nH]c1=O)N2 | 114% |
| COc1cc(-c2nc3sc4c(c3c(=O)[nH]2)CCCCCC4)cc(OC)c1OC | -1.77% (active) |
| COc1cc2c(cc1OC)C(CC1(O)CCCCC1)N(S(=O)(=O)c1ccc(C)cc1)CC2 (stereo not given) | 39% [100 µM] |
| Clc1ccc2[nH]cc(-c3cncn3CCc3ccccc3)c2c1 | 89.2% |
| COc1cnc2c(c1)C(=O)c1c-2n(CCCN2CCNCC2)c(=O)c2cc(F)ccc12 | 2.69% (active) |
| O=C(/C=C(\Nc1ccccc1)c1ccccc1)c1cn(-c2ccc([N+](=O)[O-])cc2)nn1 | 103% |
| COc1ccc(OC)c(CCn2cncc2-c2c[nH]c3cc(Br)ccc23)c1 | 69.6% |
| O=[N+]([O-])c1ccc2[nH]cc(-c3c4ccccc4cc4[nH]c5ccc([N+](=O)[O-])cc5c34)c2c1 | 57.6% |
| COc1cc(/C=C2\CN(C)CC3=C2Nc2nc(SC)[nH]c(=O)c2C3c2cc(OC)c(OC)c(OC)c2)cc(OC)c1OC (stereo not given) | 49.9% |
| CCCCCCCCCCN1CCC(N2CCCCC2)CC1 | 14.8% |
| COc1cnc2c(c1)C(=O)c1c-2n(CCCN2CCC(O)CC2)c(=O)c2cc(F)ccc12 | 13.5% |
| COc1ccc2c(c1)[n+](=O)c(/C=C/C(=O)c1cc(OC)c(OC)c(OC)c1)c(C)n2[O-] | 112% |
| Cc1ccc2c(c1)C(=O)/C(=C\Nc1ccc(C(N)=O)cc1)C(O)O2 (stereo not given) | 134% |
| CC(C)CC1NC(=O)C(CCCN)NC(=O)C(C(C)C)NC(=O)C2CCCN2C(=O)C(Cc2ccccc2)NC(=O)C(CC(C)C)NC(=O)C(CCCN)NC(=O)C(C(C)C)NC(=O)C2CCCN2C(=O)C(Cc2ccccc2)NC1=O (stereo not given) | -36.2% (active) |
| Cc1onc(-c2ccccc2Cl)c1C(=O)N[C@@H]1C(=O)N2[C@@H]1SC(C)(C)[C@@H]2C(=O)O | 99.6% |

| Compound | growth |
| --- | --- |
| O=C1c2cccc3c([N+](=O)[O-])ccc(c23)C(=O)N1CCCCl | -91.9% [100 µM] (active) |
| COC(=O)C1=CCC(n2cnc3c(N)ncnc32)O1 (stereo not given) | 106% |
| O=C1NCCc2c1noc2-c1ccccc1 | 99.9% |
| CCN(CC)CCNCC(=O)Oc1ccc(/C=C/C(=O)CC(=O)/C=C/c2ccc(OC(=O)CNCCN(CC)CC)c(OC)c2)cc1OC | -24.9% (active) |
| Cc1[nH]cnc1/C=C1\SC(N2CCCCC2)=NC1=O | 101% |
| CCCCCCCSc1ncnc2[nH]ncc12 | 119% |
| Cc1cc(=O)oc2cc(OCCn3c(C)nn(-c4ccc(Cl)cc4)c3=O)ccc12 | 46.7% |
| O=C1NC(=O)/C(=C\c2ccco2)S1 | 116% |
| O=C1CSC(c2ccccc2O)N1c1nnc(Cn2ccnc2)o1 (stereo not given) | 67.1% |
| [N-]=[N+]=NCc1ncc(-c2ccc(C(F)(F)F)cc2)c(NC2CCCCCC2)n1 | 85.8% [50 µM] |
| CCCc1n(Cc2ccc3ccccc3c2)cc[n+]1Cc1ccc2ccccc2c1 | -22.9% (active) |
| COc1ccc2c(c1)sc1nc(-c3ccc(N(C)C)cc3)cn12 | 92% |
| COc1ccc(-c2nc3sc4c(c3c(=O)[nH]2)CCCCCC4)cc1 | 80.9% |
| CNc1nc(NC2CCCC2)nc(Sc2ccc(OC)cc2)n1 | 38% [100 µM] |
| CCSc1nc(-c2cccs2)n2nc(-c3ccco3)cc2n1 | 105% |
| CCN(CC)CCSc1ncnc2c1cnn2-c1ccc(S(N)(=O)=O)cc1 | 97.8% |
| COc1cc(C(=O)/C=C/c2cccc(Nc3ccnc4cc(Cl)ccc34)c2)cc(OC)c1OC | 40.1% |
| COC(=O)[C@H](Cc1cn(C)cn1)NC(=O)[C@@H](NC(=O)Nc1cc(C(F)(F)F)cc(C(F)(F)F)c1)C(C)C | -86.7% [100 µM] (active) |
| CN1CCC[C@@H]1CCO[C@](C)(c1ccccc1)c1ccc(Cl)cc1 | 61.8% |
| COc1cc(C2CC(C3C(=O)N(C)C(=O)N(C)C3=O)=NN2C=O)cc(OC)c1OC (stereo not given) | 100% |
